From ChEMBL document CHEMBL1961873, “Compounds: GSK PKIS; Assays: Nanosyn kinase panel” (2012)

Assays:
[1] = molecular target: Rho-associated protein kinase 1 (Homo sapiens) (UniProt Q13464); conditions: at 1 µM;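 further: reported values are mean percent inhibition of ROCK1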
[2] = molecular target: Rho-associated protein kinase 2 (Homo sapiens) (UniProt O75116); conditions: at 0.1 µM
[3] = molecular target: Rho-associated protein kinase 2 (Homo sapiens) (UniProt O75116); conditions: at 1 µM
[4] = molecular target: Ribosomal protein S6 kinase alpha-1 (Homo sapiens) (UniProt Q15418); conditions: at 0.1 µM
[5] = molecular target: Ribosomal protein S6 kinase alpha-1 (Homo sapiens) (UniProt Q15418); conditions: at 1 µM
[6] = molecular target: Ribosomal protein S6 kinase alpha-3 (Homo sapiens) (UniProt P51812); conditions: at 0.1 µM
[7] = molecular target: Ribosomal protein S6 kinase alpha-3 (Homo sapiens) (UniProt P51812); conditions: at 1 µM
[8] = molecular target: Ribosomal protein S6 kinase alpha-2 (Homo sapiens) (UniProt Q15349); conditions: at 0.1 µM
[9] = molecular target: Ribosomal protein S6 kinase alpha-2 (Homo sapiens) (UniProt Q15349); conditions: at 1 µM
[10] = molecular target: Ribosomal protein S6 kinase alpha-6 (Homo sapiens) (UniProt Q9UK32); conditions: at 0.1 µM
[11] = molecular target: Ribosomal protein S6 kinase alpha-6 (Homo sapiens) (UniProt Q9UK32); conditions: at 1 µM
[12] = molecular target: T1, Serine/threonine-protein kinase Sgk1 (Homo sapiens) (UniProt O00141); conditions: at 0.1 µM
T1 sequence (whole entry): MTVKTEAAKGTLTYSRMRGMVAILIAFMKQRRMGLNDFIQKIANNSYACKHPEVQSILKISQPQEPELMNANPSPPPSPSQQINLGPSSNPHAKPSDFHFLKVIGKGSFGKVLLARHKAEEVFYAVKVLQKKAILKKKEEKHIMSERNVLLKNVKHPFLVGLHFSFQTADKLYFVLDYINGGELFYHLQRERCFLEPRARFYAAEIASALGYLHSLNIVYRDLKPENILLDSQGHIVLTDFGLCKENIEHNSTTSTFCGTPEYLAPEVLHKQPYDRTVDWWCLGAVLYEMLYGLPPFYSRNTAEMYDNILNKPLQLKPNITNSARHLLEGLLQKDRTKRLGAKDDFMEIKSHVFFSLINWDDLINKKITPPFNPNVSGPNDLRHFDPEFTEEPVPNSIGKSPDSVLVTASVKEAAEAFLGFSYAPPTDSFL

[13] = molecular target: T1, Serine/threonine-protein kinase Sgk1 (Homo sapiens); conditions: at 1 µM
[14] = molecular target: T2, Serine/threonine-protein kinase Sgk2 (Homo sapiens) (UniProt Q9HBY8); conditions: at 0.1 µM
T2 sequence (whole entry): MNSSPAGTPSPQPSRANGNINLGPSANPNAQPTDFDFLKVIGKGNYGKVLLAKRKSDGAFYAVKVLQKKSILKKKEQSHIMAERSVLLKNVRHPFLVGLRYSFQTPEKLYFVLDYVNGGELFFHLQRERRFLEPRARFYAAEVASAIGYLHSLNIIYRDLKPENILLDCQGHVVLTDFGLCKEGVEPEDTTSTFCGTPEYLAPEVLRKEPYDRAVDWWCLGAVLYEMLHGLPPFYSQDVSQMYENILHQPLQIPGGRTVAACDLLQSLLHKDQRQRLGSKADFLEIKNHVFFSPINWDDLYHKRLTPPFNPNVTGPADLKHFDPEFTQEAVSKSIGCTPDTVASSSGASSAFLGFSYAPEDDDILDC

[15] = molecular target: T2, Serine/threonine-protein kinase Sgk2 (Homo sapiens); conditions: at 1 µM
[16] = molecular target: T3, Serine/threonine-protein kinase Sgk3 (Homo sapiens) (UniProt Q96BR1); conditions: at 0.1 µM
T3 sequence (whole entry): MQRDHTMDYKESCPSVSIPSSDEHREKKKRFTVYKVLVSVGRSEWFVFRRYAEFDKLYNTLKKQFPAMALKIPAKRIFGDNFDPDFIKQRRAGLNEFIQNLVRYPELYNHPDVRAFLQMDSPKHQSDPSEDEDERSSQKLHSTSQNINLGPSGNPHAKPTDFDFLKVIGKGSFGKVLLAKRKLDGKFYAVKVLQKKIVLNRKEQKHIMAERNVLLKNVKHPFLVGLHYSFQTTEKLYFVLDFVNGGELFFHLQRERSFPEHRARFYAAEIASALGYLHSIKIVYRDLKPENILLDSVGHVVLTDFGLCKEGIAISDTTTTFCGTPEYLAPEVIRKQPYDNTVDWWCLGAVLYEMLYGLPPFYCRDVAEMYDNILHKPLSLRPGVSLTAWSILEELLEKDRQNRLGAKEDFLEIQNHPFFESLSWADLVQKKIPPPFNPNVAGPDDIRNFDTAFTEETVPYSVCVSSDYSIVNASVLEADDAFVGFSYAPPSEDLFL

[17] = molecular target: T3, Serine/threonine-protein kinase Sgk3 (Homo sapiens); conditions: at 1 µM
[18] = molecular target: 5'-AMP-activated protein kinase catalytic subunit alpha-1 (Homo sapiens) (UniProt Q13131); conditions: at 0.1 µM
[19] = molecular target: 5'-AMP-activated protein kinase catalytic subunit alpha-1 (Homo sapiens) (UniProt Q13131); conditions: at 1 µM
[20] = molecular target: 5'-AMP-activated protein kinase catalytic subunit alpha-2 (Homo sapiens) (UniProt P54646); conditions: at 0.1 µM;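 further: mean inhibition measured on the AMPK complex of alpha2, beta1 and gamma1 subunits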

Sequence of Ribosomal protein S6 kinase alpha-3 (Homo sapiens) (P51812 whole entry): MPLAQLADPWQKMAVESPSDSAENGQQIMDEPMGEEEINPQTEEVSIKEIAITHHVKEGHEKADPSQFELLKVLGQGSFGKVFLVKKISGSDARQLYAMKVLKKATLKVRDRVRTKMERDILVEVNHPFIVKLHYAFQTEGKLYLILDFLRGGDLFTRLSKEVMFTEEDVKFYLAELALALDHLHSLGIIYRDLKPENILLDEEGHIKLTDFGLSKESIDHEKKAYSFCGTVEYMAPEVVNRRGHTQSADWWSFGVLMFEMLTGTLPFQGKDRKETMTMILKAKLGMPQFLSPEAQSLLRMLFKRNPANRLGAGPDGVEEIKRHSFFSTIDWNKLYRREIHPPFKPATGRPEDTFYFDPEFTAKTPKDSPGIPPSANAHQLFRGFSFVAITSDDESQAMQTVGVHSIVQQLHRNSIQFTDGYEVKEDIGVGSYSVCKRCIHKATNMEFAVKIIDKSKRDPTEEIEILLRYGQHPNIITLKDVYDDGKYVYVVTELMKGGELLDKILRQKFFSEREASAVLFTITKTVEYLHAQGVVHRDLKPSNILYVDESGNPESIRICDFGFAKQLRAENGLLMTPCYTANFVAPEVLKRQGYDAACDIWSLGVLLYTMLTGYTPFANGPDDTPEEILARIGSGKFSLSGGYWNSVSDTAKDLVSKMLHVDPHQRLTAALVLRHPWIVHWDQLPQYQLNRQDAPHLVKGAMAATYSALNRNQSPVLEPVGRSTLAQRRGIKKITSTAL
Sequence of 5'-AMP-activated protein kinase catalytic subunit alpha-1 (Homo sapiens) (Q13131 whole entry, looked up): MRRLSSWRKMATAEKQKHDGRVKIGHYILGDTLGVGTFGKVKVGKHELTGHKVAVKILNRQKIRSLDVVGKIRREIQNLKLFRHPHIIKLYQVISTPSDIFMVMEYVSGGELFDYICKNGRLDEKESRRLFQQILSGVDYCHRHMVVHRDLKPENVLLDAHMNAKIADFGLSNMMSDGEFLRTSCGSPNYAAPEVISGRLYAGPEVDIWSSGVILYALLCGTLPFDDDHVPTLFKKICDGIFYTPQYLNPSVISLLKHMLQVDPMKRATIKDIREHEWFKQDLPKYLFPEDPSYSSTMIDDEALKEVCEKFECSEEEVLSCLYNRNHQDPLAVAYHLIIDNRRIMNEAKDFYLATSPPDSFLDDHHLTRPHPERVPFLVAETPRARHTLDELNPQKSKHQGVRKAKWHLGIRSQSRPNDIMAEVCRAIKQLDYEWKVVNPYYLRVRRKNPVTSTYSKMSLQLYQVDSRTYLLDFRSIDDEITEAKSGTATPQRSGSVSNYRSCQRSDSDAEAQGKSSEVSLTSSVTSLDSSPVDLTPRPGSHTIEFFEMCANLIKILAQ
Sequence of Ribosomal protein S6 kinase alpha-2 (Homo sapiens) (Q15349 whole entry): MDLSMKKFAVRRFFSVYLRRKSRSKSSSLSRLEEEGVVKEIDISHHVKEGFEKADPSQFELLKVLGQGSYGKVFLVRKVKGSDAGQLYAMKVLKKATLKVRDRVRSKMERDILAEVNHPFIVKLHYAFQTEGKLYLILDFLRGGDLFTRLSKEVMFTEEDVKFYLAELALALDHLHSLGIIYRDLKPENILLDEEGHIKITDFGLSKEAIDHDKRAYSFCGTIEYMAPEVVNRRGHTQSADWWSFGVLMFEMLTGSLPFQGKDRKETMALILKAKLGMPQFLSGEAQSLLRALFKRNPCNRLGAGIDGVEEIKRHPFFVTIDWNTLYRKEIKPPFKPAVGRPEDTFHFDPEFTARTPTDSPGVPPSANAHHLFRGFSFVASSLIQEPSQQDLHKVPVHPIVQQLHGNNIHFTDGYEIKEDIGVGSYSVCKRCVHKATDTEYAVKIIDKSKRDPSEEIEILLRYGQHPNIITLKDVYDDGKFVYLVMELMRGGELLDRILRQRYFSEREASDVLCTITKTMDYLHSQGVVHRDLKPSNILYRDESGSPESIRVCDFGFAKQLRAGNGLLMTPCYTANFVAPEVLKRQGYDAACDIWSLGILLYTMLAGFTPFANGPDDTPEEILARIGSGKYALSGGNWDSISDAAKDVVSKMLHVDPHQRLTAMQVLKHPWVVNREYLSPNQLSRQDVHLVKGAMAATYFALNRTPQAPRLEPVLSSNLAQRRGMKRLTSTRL
Sequence of Ribosomal protein S6 kinase alpha-1 (Homo sapiens) (Q15418 whole entry): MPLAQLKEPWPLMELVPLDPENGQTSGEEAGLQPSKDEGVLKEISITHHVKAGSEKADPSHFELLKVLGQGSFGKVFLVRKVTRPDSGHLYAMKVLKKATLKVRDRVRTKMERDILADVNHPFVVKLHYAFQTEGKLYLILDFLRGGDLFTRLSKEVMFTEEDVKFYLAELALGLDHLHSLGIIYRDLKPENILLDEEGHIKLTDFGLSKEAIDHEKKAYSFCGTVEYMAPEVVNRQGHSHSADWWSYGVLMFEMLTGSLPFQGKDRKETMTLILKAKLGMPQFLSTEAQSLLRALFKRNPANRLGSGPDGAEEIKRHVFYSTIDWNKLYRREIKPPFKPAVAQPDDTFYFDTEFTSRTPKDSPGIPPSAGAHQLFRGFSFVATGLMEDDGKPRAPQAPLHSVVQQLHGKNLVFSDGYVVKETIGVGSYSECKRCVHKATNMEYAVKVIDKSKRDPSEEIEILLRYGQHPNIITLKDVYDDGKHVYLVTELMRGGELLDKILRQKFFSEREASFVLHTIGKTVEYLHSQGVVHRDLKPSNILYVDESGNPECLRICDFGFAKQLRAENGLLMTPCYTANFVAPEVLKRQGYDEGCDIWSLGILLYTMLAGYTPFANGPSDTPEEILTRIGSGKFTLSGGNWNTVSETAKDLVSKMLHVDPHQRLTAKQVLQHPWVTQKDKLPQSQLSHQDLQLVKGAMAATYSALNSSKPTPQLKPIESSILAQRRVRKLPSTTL
Sequence of Ribosomal protein S6 kinase alpha-6 (Homo sapiens) (Q9UK32 whole entry): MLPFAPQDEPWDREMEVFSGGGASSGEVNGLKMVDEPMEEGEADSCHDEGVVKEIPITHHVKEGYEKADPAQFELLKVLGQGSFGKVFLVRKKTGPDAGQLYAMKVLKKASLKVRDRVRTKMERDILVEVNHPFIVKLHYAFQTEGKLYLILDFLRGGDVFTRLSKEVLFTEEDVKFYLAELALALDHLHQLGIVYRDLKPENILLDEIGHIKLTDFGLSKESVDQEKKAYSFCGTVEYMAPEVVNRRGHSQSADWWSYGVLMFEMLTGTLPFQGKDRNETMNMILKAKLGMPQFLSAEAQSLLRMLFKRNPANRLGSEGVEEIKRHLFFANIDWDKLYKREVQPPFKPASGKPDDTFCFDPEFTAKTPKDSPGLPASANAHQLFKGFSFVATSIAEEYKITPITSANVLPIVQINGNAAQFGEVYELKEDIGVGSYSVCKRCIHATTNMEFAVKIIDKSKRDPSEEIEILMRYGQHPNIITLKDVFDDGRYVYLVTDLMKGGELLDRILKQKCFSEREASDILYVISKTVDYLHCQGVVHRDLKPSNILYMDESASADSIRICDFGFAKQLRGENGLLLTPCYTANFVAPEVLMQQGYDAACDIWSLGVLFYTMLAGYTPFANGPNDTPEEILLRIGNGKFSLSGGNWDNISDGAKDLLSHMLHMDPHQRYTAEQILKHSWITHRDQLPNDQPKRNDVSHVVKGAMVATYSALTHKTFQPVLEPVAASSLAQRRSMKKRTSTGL
Sequence of Rho-associated protein kinase 2 (Homo sapiens) (O75116 whole entry, looked up): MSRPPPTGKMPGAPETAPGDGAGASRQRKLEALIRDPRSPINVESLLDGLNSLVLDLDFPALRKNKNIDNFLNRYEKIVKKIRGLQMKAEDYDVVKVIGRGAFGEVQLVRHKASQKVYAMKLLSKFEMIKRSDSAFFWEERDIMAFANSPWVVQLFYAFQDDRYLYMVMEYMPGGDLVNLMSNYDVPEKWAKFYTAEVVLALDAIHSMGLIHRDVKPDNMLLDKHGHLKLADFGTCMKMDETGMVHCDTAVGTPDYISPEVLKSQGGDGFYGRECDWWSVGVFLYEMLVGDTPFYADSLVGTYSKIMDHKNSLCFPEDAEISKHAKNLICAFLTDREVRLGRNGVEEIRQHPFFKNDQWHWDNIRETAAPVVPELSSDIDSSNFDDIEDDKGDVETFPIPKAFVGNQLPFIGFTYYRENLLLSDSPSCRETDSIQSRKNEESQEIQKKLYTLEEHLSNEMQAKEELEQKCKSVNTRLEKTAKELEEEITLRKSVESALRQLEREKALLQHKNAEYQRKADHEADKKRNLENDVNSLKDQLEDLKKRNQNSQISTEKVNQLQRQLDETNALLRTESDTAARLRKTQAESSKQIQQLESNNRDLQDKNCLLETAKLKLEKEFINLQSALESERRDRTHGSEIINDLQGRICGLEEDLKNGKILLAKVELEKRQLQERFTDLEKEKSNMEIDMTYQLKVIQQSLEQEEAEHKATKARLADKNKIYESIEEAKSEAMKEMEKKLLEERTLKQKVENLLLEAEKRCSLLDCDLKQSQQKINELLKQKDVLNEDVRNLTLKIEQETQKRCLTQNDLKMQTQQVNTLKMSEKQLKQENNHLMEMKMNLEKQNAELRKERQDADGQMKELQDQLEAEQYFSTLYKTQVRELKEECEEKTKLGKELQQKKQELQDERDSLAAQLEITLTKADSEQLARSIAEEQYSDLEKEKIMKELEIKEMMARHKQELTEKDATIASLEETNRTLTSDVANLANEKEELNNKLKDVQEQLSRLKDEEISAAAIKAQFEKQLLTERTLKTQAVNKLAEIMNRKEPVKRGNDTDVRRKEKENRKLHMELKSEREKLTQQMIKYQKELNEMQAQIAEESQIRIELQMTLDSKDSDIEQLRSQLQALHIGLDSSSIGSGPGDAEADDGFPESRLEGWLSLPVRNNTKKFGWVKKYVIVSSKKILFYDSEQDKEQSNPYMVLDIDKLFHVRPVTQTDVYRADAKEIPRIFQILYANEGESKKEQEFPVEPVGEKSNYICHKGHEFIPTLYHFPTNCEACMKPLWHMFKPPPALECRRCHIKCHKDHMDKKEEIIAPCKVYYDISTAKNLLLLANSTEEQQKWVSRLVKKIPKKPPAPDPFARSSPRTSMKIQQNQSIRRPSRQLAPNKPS

SMILES	inhibition [1] [%]	inhibition [2] [%]	inhibition [3] [%]	inhibition [4] [%]	inhibition [5] [%]	inhibition [6] [%]	inhibition [7] [%]	inhibition [8] [%]	inhibition [9] [%]	inhibition [10] [%]	inhibition [11] [%]	inhibition [12] [%]	inhibition [13] [%]	inhibition [14] [%]	inhibition [15] [%]	inhibition [16] [%]	inhibition [17] [%]	inhibition [18] [%]	inhibition [19] [%]	inhibition [20] [%]
COC(=O)Nc1nc2cc(Oc3ccc(NC(=O)Nc4cccc(Br)c4)cc3)ccc2[nH]1	7.16	3.44	6.83	1.44	1.53	1.69	0.56	1.65	2.4	1.97	1.35	4.42	6.16	2.07	3.07	2.77	3.45	2.86	2.58	0.56
Nc1nccc(-c2c(-c3ccc(F)cc3)ncn2CCCN2CCOCC2)n1	3.31	4.99	5.24	2.16	4.6	1.92	2.6	3.04	2.27	2.26	3.56	1.7	5.95	0.32	6.95	3.43	3.38	3.37	3.19	3.33
CCn1c(-c2nonc2N)nc2c(C#CC(C)(C)O)nc(OCCNC)cc21	4.86	3.51	5.7	0.22	4.86	1.84	5.57	3.02	7.49	0.98	2.45	1.88	2.66	2.29	4.48	2.71	13.9	2.74	8.37	4.37
Cc1ccc2c(-c3ccnc(Nc4cccc(C(F)(F)F)c4)n3)c(-c3ccccc3)nn2n1	3.58	3.31	3.33	0.52	2.33	-0.67	0.59	3.58	3.98	0.82	2.56	2.23	3.64	5.64	-0.25	3.07	4.11	0.65	2.66	5.96
COc1ccc2ncnc(Nc3ccc(OCc4ccccc4)cc3)c2c1	-0.47	1.37	1.27	0.33	0.98	1.83	1.15	0.9	0.99	1.03	0.55	0.21	4.55	-1.08	-0.13	2.62	2.59	2.15	1.44	0.53
Cc1ccc2c(-c3ccnc(Nc4ccc5c(c4)OCCO5)n3)c(-c3ccc(C(F)(F)F)cc3)nn2n1	1.22	0.44	1.89	0.91	0.79	1.19	1.86	1.06	1.53	-0.18	0.44	0.85	1.65	-0.62	-1.7	0.16	-1.14	0.51	3.23	0.13
NS(=O)(=O)c1ccc(-c2cc3ccncc3cc2OCc2ccccc2)cc1	4.04	2.48	6.37	1.11	3.06	-0.24	0.92	0.22	2.19	-0.43	0.34	2.5	2.69	1.44	-1.22	0.75	2.72	2.82	3.15	0.66
COC(=O)c1ccc2c(c1)C(=Cc1cc(Br)c(O)c(Br)c1)C(=O)N2	1.74	1.52	3.89	1.5	6.51	1.97	4.23	3.99	6.79	2.52	7.3	1.67	5.36	5.27	12.1	3.08	3.5	2.71	6.28	8.21
O=C1Nc2ccc(-c3cccnc3)cc2C1=Cc1cc(Br)c(O)c(Br)c1	4.77	2.87	7.43	2.15	2.73	0.76	-1.29	1.03	3.66	1.69	5.51	3.01	3.05	1.63	6.41	3.1	2	3.07	3.3	2.54
COc1cc(/C=N/Nc2ncnc3c2cnn3C(C)C)ccc1O	4.3	0.86	2.83	10.4	1.08	0.95	1.27	1.98	2.99	1.4	3.17	1.69	2.88	1.5	1.93	0.68	2.8	1.32	4.22	3.01
COc1cc2ncn(-c3cc(OCc4ccccc4S(C)(=O)=O)c(C#N)s3)c2cc1OC	6.5	5.73	6.61	5.57	14	5.02	13.7	3.37	10.2	3.14	16.4	2.34	4.47	2.96	4.38	4.43	4.05	33.4	74.6	5.84
NS(=O)(=O)c1ccc(Nc2cc(-c3cccc(O)c3)n[nH]2)cc1	2.17	3.43	4.85	2.5	6.11	2.14	6.36	1.18	5.39	1.24	4.67	6.76	4.48	2.52	1.36	6.64	2.75	5.36	11.1	5.11
Nc1nccc(C#Cc2cncnc2Nc2ccc(OCc3cccc(F)c3)c(Cl)c2)n1	3.74	2.53	4.22	1.3	2.85	0.4	0.81	2.21	2.85	0.59	1	2.17	2.96	1.54	3.69	2.12	3.95	3.13	5.37	1.22
